# Shown are actives, neighbours in structure and some others; about 0.52% of the full set was active somewhere.
# uPA generation = inhibitors of cell surface uPA generation | cell surface uPA generation assay, qHTS | Potency, µM (doses to about 38.3 µM), inactives show at the top dose activity change, negative = inhibition, hits mostly inhibitors | 0.31% of 330,000 active; active = well fitted inhibition curve with a large enough effect; inconclusive = small, poorly fitted or top-dose-only effect; inactive = no such curve, though single readings can be large or run the other way; tested in mouse RAW 264.7 cells; note: nearly all actives have a fitted effect of over 55% in size
# Chronic BCR inh = inhibitors of chronic active B-cell receptor signaling; ABC-DLBCL IkBa-CBG/CBR reporter, luminescence ratio, 4 h; Potency, µM (top dose mostly 46.1 µM), without a hit: at the highest dose activity change, negative = inhibition, actives largely listed as inhibitors; 0.05% of 340,000 active; AID 493014; active = well fitted inhibition curve with a large enough effect in the signal ratio, with a control signal flat, not every such curve was filed as active; inconclusive = small, poorly fitted or top-dose-only effect, or effect the other way, or a change in a side signal; the % refers to the signal ratio;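 note: plate controls were basal doxycycline-induced cells for no effect and cells given 10 µM MG132 for full effect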
#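 TMD8 ABC-DLBCL cells carrying doxycycline-inducible green luciferase fused to IkappaBalpha plus unfused red luciferase were exposed to compounds (up to 46 uM) for 4 hrs at 37C. Activity came from the overlap-corrected green/red luminescence ratio.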
# RGS4 inhibitor = blocks human RGS4-accelerated GTP hydrolysis | Transcreener GDP fluorescence polarization, RGS4-accelerated GTP hydrolysis | 0.039% of 390,000 active | Potency, µM (series often up to 114 µM), for the others: at the top dose activity change, negative = inhibition, most hits filed as inhibitors | P49798; note: nearly all actives have a fitted effect of over 75% in size
#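 MLSMR compounds (23 nl, pin-transferred) preincubated 10 min at room temperature with a 500nM (2x) first reagent, then RGS4 at 900nM (2x) plus Transcreener GDP mix added; fluorescence polarization (620/688 nm) read before and after 90 min at 30 °C.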
# Eya2 phos inh = inhibitors of human Eya2 phosphatase activity. AID 488837. Potency, µM (series often up to 76.9 µM), for the others: top-dose activity, negative = inhibition, hits mostly inhibitors. recombinant Eya2, OMFP fluorescence dephosphorylation (OMFP is methylfluorescein phosphate). O00167. 0.006% of 330,000 active
#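 Eya2 (0.2 uM) preincubated 10 min at ambient with compound, then OMFP substrate added at 50 uM; 10 min reaction in 50 mM HEPES pH 7.5, 50 mM NaCl, 5 uM MgCl2, 0.05% BSA, 1 mM DTT. Fluorescence read at Ex 485/Em 525 nm.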
# USP2a block = inhibitors of human ubiquitin-specific protease USP2a; 0.01% of 330,000 active; O75604; Potency, µM (series often up to 38.3 µM), for inactives: at the highest dose activity change, negative = inhibition, hits mostly inhibitors; USP2 core, Ub-CHOP2 coupled fluorogenic reporter, 485/531;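 note: plate controls were DMSO wells for no effect and full inhibition by NEM control for full effect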
#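 USP2 core (10nM final) preincubated 30min RT with compound in 20mM Tris-HCl pH 8.0, 2mM CaCl2, 2mM beta-mercaptoethanol, 0.05% CHAPS; 25nM Ub-CHOP2 plus 25nM reporter substrate added, fluorescence (Ex485/Em531) read after 60min.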
# GCN5L2 inh = GCN5L2 (KAT2A) acetyltransferase inhibition; Q92830; GCN5L2 HAT assay, ThioGlo1 CoA-SH fluorescence; Potency, µM (titrated, usually from 58.9 µM), inactives show top-dose activity change, negative = inhibition, usual class: inhibitors; 0.21% of 390,000 active; AID 504327
# Target sequence (Q92830 whole entry, looked up): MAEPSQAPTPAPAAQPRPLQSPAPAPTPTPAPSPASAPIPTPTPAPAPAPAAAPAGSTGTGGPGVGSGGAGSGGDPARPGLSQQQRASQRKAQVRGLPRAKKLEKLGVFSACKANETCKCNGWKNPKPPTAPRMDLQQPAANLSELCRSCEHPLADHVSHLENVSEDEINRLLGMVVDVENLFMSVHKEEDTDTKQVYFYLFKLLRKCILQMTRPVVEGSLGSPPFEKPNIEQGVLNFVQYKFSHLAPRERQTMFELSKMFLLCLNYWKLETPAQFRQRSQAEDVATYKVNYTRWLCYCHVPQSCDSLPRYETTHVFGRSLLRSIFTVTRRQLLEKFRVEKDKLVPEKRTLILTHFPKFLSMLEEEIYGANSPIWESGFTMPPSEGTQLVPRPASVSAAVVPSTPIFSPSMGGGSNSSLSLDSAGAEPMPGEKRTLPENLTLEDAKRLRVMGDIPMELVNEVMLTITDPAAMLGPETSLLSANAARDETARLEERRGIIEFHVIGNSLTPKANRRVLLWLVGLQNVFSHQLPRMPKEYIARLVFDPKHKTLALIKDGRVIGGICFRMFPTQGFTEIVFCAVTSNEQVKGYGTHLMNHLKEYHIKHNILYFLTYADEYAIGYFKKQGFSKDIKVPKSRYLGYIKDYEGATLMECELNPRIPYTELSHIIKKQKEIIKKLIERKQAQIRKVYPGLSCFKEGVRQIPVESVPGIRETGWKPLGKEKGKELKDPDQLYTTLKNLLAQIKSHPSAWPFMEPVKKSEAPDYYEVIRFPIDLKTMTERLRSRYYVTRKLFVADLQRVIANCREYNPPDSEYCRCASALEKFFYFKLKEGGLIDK
#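 GCN5L2 (20 nM) in 50mM HEPES pH 7.5, 0.1mM EDTA, 0.01% Tween-20 preincubated 15 min with compounds at room temperature. Reaction started with H3(1-25) 75uM, acetyl-CoA 70uM, ThioGlo1 50uM; CoA-thiol fluorescence (Ex340/Em540) read at 0 and 20 min.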
# * marks the source's active call; other numbers are inactive results; u = inconclusive; x = not tested or not shown; ! = not active in a repeat; [ ] = dose if it differs, or a comment. Unless noted, calls come from the whole dose curve; as a rule, active = well fitted curve in the direction sought with a large enough effect; inconclusive = small, poorly fitted or top-dose-only effect, or another doubt; inactive = no such curve, though single readings can be large; an effect the other way counts as inactive or inconclusive. Unless noted, % is set by controls: 0 for no effect and ±100 for the full control effect; potency is the fitted concentration of half-maximal effect.
SMILES,uPA generation,Chronic BCR inh,RGS4 inhibitor,Eya2 phos inh,USP2a block,GCN5L2 inh
CCCC1=Nc2cc(C(=O)NC3CCCCC3)ccc2Sc2ccc(C)cc21,x,u,5%,x,x,-16%
CC(C)n1c(/C=C/[C@H](O)C[C@H](O)CC(=O)O)c(-c2ccc(F)cc2)c2ccccc21,1.4µM*,6%,-1%,u,u,-14%
CN(C(=O)Cc1ccc(Cl)c(Cl)c1)C(CN1CCCC1)c1cccc(N=C=S)c1 (stereo not given),x,x,440%[56.9 µM],x,x,3%
O=C(Cn1c(=O)oc2cc(S(=O)(=O)NCc3ccccc3)ccc21)N(CCO)Cc1ccccc1,x,u,-10%,x,x,-4%
CN(C)c1ccc(/C=C(\Cl)c2nc3ccccc3s2)cc1,10µM*,u,-11%,0%,0%,0%
Cc1ccc(O)c(-c2cc(-c3ccc(F)cc3)no2)c1,10µM*,u,9%,11%,-2%,-11%
CC(C)c1c(C(=O)N/N=C/c2cccc(OCc3ccccc3)c2)nnn1-c1nonc1N,-3%,u,14%,3%,1%,-6%
O=[N+]([O-])/C=C/c1ccc2c(c1)OCO2,x,x,1.5µM*,-4%,x,-30%
COCC(=O)O[C@]1(CCN(C)CCCc2nc3ccccc3[nH]2)CCc2cc(F)ccc2[C@@H]1C(C)C,u,u,-16%[56.9 µM],-3%,-8%,-2%
COc1cc(OC)c(OC)cc1CCC(C)NCCC(c1ccccc1)c1ccccc1 (stereo not given),-6%,u,-5%,-7%,2%,-5%
C[C@]12CC[C@H]3[C@@H](CC[C@@]45O[C@@H]4C(=O)C(C#N)C[C@]35C)[C@@H]1CC[C@@H]2O (stereo not given in full),x,x,x,x,x,-1%
N#C/C(=C/c1ccc(O)c(O)c1)C(N)=S,x,x,6.7µM*,5%,x,u
CC(C)=CCCN1CCC(NC(=O)C(O)(c2ccccc2)C2CCCC2)CC1 (stereo not given),x,x,x,x,x,4%
Cc1cccc(O)c1,x,x,x,x,x,-2%
[Hg+][c]1ccccc1,x,x,x,x,x,0.45µM*
c1ccc(N=Nc2ccccc2)cc1,x,x,x,x,x,11%
COc1ccccc1C1c2[nH]c3ccccc3c2C[C@H]2C(=O)N(C3CCN(Cc4ccccc4)CC3)CC(=O)N12 (stereo not given in full),u,u,-27%,-20%,-5%,u
O=C(NCc1nc2ccccc2[nH]1)C1=C[C@@H](c2ccc(C(F)(F)F)cc2)C[C@@H](OCc2ccc(CO)cc2)O1,u,x,-8%,x,x,x
CCOc1ccc(-c2nc3ccc(-c4nc5ccc(N6CCN(C)CC6)cc5[nH]4)cc3[nH]2)cc1,x,x,x,x,x,11µM*
c1ccc(CN2CCC3(CCc4ccccc43)CC2)cc1,x,x,u,x,x,-16%
Cc1ccc(O)c(C)c1,0%,-4%,7%,-1%,-3%,-1%
Oc1c(Br)cc(Br)cc1Br,14%,14%,-21%,16%,-1%,2%
O=C1NC(=S)N(c2ccc(F)cc2)C(=O)/C1=C/c1ccco1,x,4%,x,8%,u,5.6µM*
O=C(O)c1cn(Cc2ccccc2)nc1-c1ccccc1,1%,3%,21%,9%,1%,-8%
COCCCn1c(N)c(C(=O)OCCOC)c2nc3ccccc3nc21,10%,24%,-13%[11.4 µM],2%,-1%,u
SMILES,uPA generation,Chronic BCR inh,RGS4 inhibitor,Eya2 phos inh,USP2a block,GCN5L2 inh
O=[N+]([O-])c1ccc(Cl)c([N+](=O)[O-])c1,1.3µM*,u,-51%,12%,0%,-12%
CC(C)c1oc(=O)cc2c1[C@@H](O)[C@H]1OC(=O)[C@@]3(C)C[C@@H](O)[C@@H](O)[C@@]2(C)C13 (stereo not given in full),2.2µM*,u,15%,10%,2%,3%
CC1Oc2cc3c(-c4c(O)cc(O)c5c(O)c6c(cc45)OC(C)C(C)C6=O)c(O)cc(O)c3c(O)c2C(=O)C1C (stereo not given),5.6µM*,u,u,-5%,u,25µM*
COc1ccc(-n2c(=O)[nH]c3ccccc3c2=O)c(OC)c1,1%,6%,6%,-10%,-1%,-1%
C=C(C)[C@H]1CN[C@H](C(=O)O)[C@H]1CC(=O)O,-9%,x,5%[56.9 µM],-3%,x,32µM*!
C/C(CC(c1ccccc1)c1c(O)c2ccccc2oc1=O)=N\Nc1ccc([N+](=O)[O-])cc1[N+](=O)[O-] (stereo not given),4%,5%,6%,-2%,-1%,-9%
COc1ccc(OC)c(N2C(=O)/C(=C/c3ccco3)C(=O)NC2=S)c1,5%,3%,u,-23%,u,13µM*
CC(C)n1cnc2c(C(=O)N[C@H]3CN4CCC3CC4)cc(Cl)cc21,x,x,4.7µM*,x,x,2%
O=c1oc2ccccc2c(O)c1C(c1ccc([N+](=O)[O-])cc1)c1c(O)c2ccccc2oc1=O,-7%,u,-31%,1%,3%,22µM*
CN1CCC[C@H]1c1cccnc1,3%,0%,u,2%,0%,-24%
Cc1ncc(CN2CCCC(C(=O)c3cccc(OC(C)C)c3)C2)s1 (stereo not given),8%,-15%,16%,-1%,-1%,20µM*
CC(=O)O[C@H]1C(=O)[C@@]2(C)C([C@H](OC(=O)c3ccccc3)[C@]3(O)C[C@H](OC(=O)[C@H](O)[C@@H](NC(=O)Cc4ccccc4)c4ccccc4)C(C)=C1C3(C)C)[C@]1(OC(C)=O)CO[C@@H]1C[C@@H]2O (stereo not given in full),u,-7%,8%,-10%,0%,-5%
[Cl-].[Cl-].[Hg+2],x,x,x,x,x,0.14µM*
O=C1C=C(c2ccc3ncccc3c2)C[C@@H](c2ccc(Cl)cc2)C1,u,u,-15%,9%,-1%,-8%
CCn1nc(-c2ccccc2)nc2c(=O)n(C)c(=O)nc1-2,-19%,u,-32%,56µM*,23%,u
CCCCCCCCCC[n+]1cccc([C@@H]2CCCN2C)c1,x,x,x,x,x,8.9µM*
CCN1C(=O)/C(=C\c2ccc([N+](=O)[O-])s2)C(=O)NC1=S,x,u,x,20%,-18%,8.9µM*

# Screening results from PubChem.
